Experimental data reported in the supplement of paper PMC8728848.
The sample as a whole holds a higher share of the strongest signals than the screen did.

Tests used:
Test in all cases: glycan array binding signal (z-score within array); higher = stronger binding
Details in all cases: glycan notation: IUPAC condensed, linker removed
[1] = target: Fuc(a1-2)Gal(b1-3)GalNAc(a1-3)[Fuc(a1-2)]Gal(b1-4)GlcNAc
Method in brief: (§1)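 Arrays were curated from the Consortium for Functional Glycomics database, 3228 in total, and kept only where the protein sequence was available. Binding is expressed as a within-array Z-score. This score was averaged across arrays of the same protein sequence at different concentrations or buffers and across linkers, and negative values can be read as non-binding.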

[2] = target: Fuc(a1-2)Gal(b1-3)GlcNAc(b1-3)Gal(b1-4)Glc
Method in brief: as §1

[3] = target: Fuc(a1-2)Gal(b1-3)GlcNAc6S
Method in brief: as §1

[4] = target: Fuc(a1-2)Gal(b1-4)GlcNAc(b1-2)Man(a1-3)[Fuc(a1-2)Gal(b1-4)GlcNAc(b1-2)Man(a1-6)]Man(b1-4)GlcNAc(b1-4)[Fuc(a1-6)]GlcNAc
Method in brief: as §1

[5] = target: Fuc(a1-2)Gal6S(b1-3)GlcNAc6S
Method in brief: as §1

[6] = target: Fuc(a1-2)[Gal(a1-3)]Gal(b1-4)GlcNAc(b1-2)Man
Method in brief: as §1

[7] = target: Fuc(a1-2)[GalNAc(a1-3)]Gal(b1-3)GalNAc(a1-3)[Fuc(a1-2)]Gal(b1-4)GlcNAc
Method in brief: as §1

[8] = target: Fuc(a1-2)[GalNAc(a1-3)]Gal(b1-3)GlcNAc(b1-2)Man(a1-3)[Fuc(a1-2)[GalNAc(a1-3)]Gal(b1-3)GlcNAc(b1-2)Man(a1-6)]Man(b1-4)GlcNAc(b1-4)GlcNAc
Method in brief: as §1

[9] = target: Fuc(a1-2)[GalNAc(a1-3)]Gal(b1-4)GlcNAc(b1-6)GalNAc
Method in brief: as §1

[10] = target: Fuc(a1-3)[Gal(b1-4)]GlcNAc(b1-3)Gal(b1-3)[Fuc(a1-4)]GlcNAc
Method in brief: as §1

[11] = target: Fuc(a1-3)[GalNAc(b1-4)]GlcNAc6S
Method in brief: as §1

[12] = target: Gal(a1-3)Gal(b1-3)GlcNAc(b1-6)GalNAc
Method in brief: as §1

[13] = target: Gal(a1-3)Gal(b1-4)[Fuc(a1-3)]GlcNAc
Method in brief: as §1

[14] = target: Gal(b1-3)GalNAc(b1-4)[Neu5Ac(a2-3)]Gal(b1-4)Glc
Method in brief: as §1

[15] = target: Gal(b1-3)GlcNAc(b1-3)Gal(b1-4)GlcNAc(b1-6)[Gal(b1-3)GlcNAc(b1-3)]Gal(b1-4)Glc
Method in brief: as §1

[16] = target: Gal(b1-3)GlcNAc(b1-3)Gal(b1-4)[Fuc(a1-3)]GlcNAc
Method in brief: as §1

[17] = target: Gal(b1-4)GlcNAc(b1-2)Man(a1-3)[Gal(b1-4)GlcNAc(b1-2)Man(a1-6)]Man(b1-4)GlcNAc(b1-4)[Fuc(a1-6)]GlcNAc
Method in brief: as §1

[18] = target: Gal(b1-4)GlcNAc(b1-2)[Gal(b1-4)GlcNAc(b1-6)]Man(a1-6)[Gal(b1-4)GlcNAc(b1-2)Man(a1-3)]Man(b1-4)GlcNAc(b1-4)GlcNAc
Method in brief: as §1

[19] = target: Gal(b1-4)GlcNAc(b1-3)Gal(b1-4)Glc
Method in brief: as §1

[20] = target: Gal(b1-4)GlcNAc(b1-3)Gal(b1-4)GlcNAc(b1-3)Gal(b1-4)GlcNAc(b1-2)Man(a1-3)[Gal(b1-4)GlcNAc(b1-3)Gal(b1-4)GlcNAc(b1-3)Gal(b1-4)GlcNAc(b1-2)Man(a1-6)]Man(b1-4)GlcNAc(b1-4)GlcNAc
Method in brief: as §1

[21] = target: Gal(b1-4)GlcNAc(b1-3)Gal(b1-4)GlcNAc(b1-3)Gal(b1-4)GlcNAc(b1-3)Gal(b1-4)GlcNAc(b1-2)Man(a1-3)[Gal(b1-4)GlcNAc(b1-3)Gal(b1-4)GlcNAc(b1-3)Gal(b1-4)GlcNAc(b1-3)Gal(b1-4)GlcNAc(b1-2)Man(a1-6)]Man(b1-4)GlcNAc(b1-4)GlcNAc
Method in brief: as §1

[22] = target: Gal(b1-4)GlcNAc(b1-3)Gal(b1-4)GlcNAc(b1-3)Gal(b1-4)GlcNAc(b1-3)Gal(b1-4)GlcNAc(b1-2)Man(a1-3)[Gal(b1-4)GlcNAc(b1-3)Gal(b1-4)GlcNAc(b1-3)Gal(b1-4)GlcNAc(b1-3)Gal(b1-4)GlcNAc(b1-2)Man(a1-6)]Man(b1-4)GlcNAc(b1-4)[Fuc(a1-6)]GlcNAc
Method in brief: as §1

[23] = target: Gal(b1-4)GlcNAc(b1-3)Gal(b1-4)GlcNAc(b1-6)[Gal(b1-3)]GalNAc
Method in brief: as §1

[24] = target: Gal(b1-4)GlcNAc(b1-6)GalNAc
Method in brief: as §1

B1: YghJ (Escherichia coli), E3PJ90 (protein)
chain: MNKKFKYKKSLLAAILSATLLAGCDGGGSGSSSDTPPVDSGTGSLPEVKPDPTPNPEPTPEPTPDPEPTPEPIPDPEPTPEPEPEPVPTKTGYLTLGGSQRVTGATCNGESSDGFTFKPGEDVTCVAGNTTIATFNTQSEAARSLRAVEKVSFSLEDAQELAGSDDKKSNAVSLVTSSNSCPANTEQVCLTFSSVIESKRFDSLYKQIDLAPEEFKKLVNEEVENNAATDKAPSTHTSPVVPVTTPGTKPDLNASFVSANAEQFYQYQPTEIILSEGRLVDSQGYGVAGVNYYTNSGRGVTGENGEFSFSWGEAISFGIDTFELGSVRGNKSTIALTELGDEVRGANIDQLIHRYSTTGQNNTRVVPDDVRKVFAEYPNVINEIINLSLSNGATLGEGEQVVNLPNEFIEQFNTGQAKEIDTAICAKTDGCNEARWFSLTTRNVNDGQIQGVINKLWGVDTNYKSVSKFHVFHDSTNFYGSTGNARGQAVVNISNAAFPILMARNDKNYWLAFGEKRAWDKNELAYITEAPSIVRPENVTRETASFNLPFISLGQVGDGKLMVIGNPHYNSILRCPNGYSWNGGVNKDGQCTLNSDPDDMKNFMENVLRYLSNDRWLPDAKSSMTVGTNLETVYFKKHGQVLGNSAPFAFHKDFTGITVKPMTSYGNLNPDEVPLLILNGFEYVTQWGSDPYSIPLRADTSKPKLTQQDVTDLIAYMNKGGSVLIMENVMSNLKEESASGFVRLLDAAGLSMALNKSVVNNDPQGYPDRVRQRRSTPIWVYERYPAVDGKPPYTIDDTTKEVIWKYQQENKPDDKPKLEVASWQEEVEGKQVTQFAFIDEADHKTPESLAAAKQRILDAFPGLEVCKDSDYHYEVNCLEYRPGTDVPVTGGMYVPQYTQLDLSADTAKAMLQAADLGTNIQRLYQHELYFRTNGRQGERLNSVDLERLYQNMSVWLWNETKYRYEEGKEDELGFKTFTEFLNCYTNNAYVGTQCSAELKKSLIDNKMIYGEESSKAGMMNPSYPLNYMEKPLTRLMLGRSWWDLNIKVDVEKYPGVVNTNGETVTQNINLYSAPTKWFAGNMQSTGLWAPAQQEVSIESKSTVPVTVTVALADDLTGREKHEVSLNRPPRVTKTYDLKANDKVTFKVPYGGLIYIKGDSKEVQSADFTFTGVVKAPFYKDGKWQHDLNSPAPLGELESASFVYTTPKKNLNASNYTGGLEQFANDLDTFASSMNDFYGRDSEDGKHRMFTYKNLPGHKHRFANDVQISIGDAHSGYPVMNSSFSPNSTTLPTTPLNDWLIWHEVGHNAAETPLTVPGATEVANNVLALYMQDRYLGKMNRVADDITVAPEYLEESNGQAWARGGAGDRLLMYAQLKEWAEKNFDIKKWYPDGTPLPEFYSEREGMKGWNLFQLMHRKARGDEVSNDKFGGKNYCAESNGNAADTLMLCASWVAQTDLSEFFKKWNPGANAYQLPGASEMSFEGGVSQSAYNTLASLDLPKPEQGPETINQVTEHKMSAE
B1 was tested, and the “glycan array binding signal (z-score)” value [1] was -1.47, the “glycan array binding signal (z-score)” value [2] was -0.678 and the “glycan array binding signal (z-score)” value [3] was 2.47. For the same binder, the “glycan array binding signal (z-score)” value [4] was -0.129, the “glycan array binding signal (z-score)” value [5] was 3.49 and the “glycan array binding signal (z-score)” value [6] was -1.3. The “glycan array binding signal (z-score)” value [7] was -0.92, the “glycan array binding signal (z-score)” value [8] was 0.546 and the “glycan array binding signal (z-score)” value [9] was 0.95. For the same binder, the “glycan array binding signal (z-score)” value [10] was 2.74, the “glycan array binding signal (z-score)” value [11] was 0.125 and the “glycan array binding signal (z-score)” value [12] was 0.282. The “glycan array binding signal (z-score)” value [13] was -2.21, the “glycan array binding signal (z-score)” value [14] was -0.276 and the “glycan array binding signal (z-score)” value [15] was 1.23. For the same binder, the “glycan array binding signal (z-score)” value [16] was 2.4, the “glycan array binding signal (z-score)” value [17] was 2.37 and the “glycan array binding signal (z-score)” value [18] was 0.576. For the same binder, the “glycan array binding signal (z-score)” value [19] was 0.172, the “glycan array binding signal (z-score)” value [20] was 0.559 and the “glycan array binding signal (z-score)” value [21] was -0.172. For the same binder, the “glycan array binding signal (z-score)” value [22] was 2.84, the “glycan array binding signal (z-score)” value [23] was -0.193 and the “glycan array binding signal (z-score)” value [24] was -0.103.
